pAkt inh = Akt phosphorylation inhibition | activity change, % for hits at 50 µM | AID 651550 | Neuro2A IGF-stimulated pAkt S473 HTRF, 20 min; active compounds read low | 360,000 tested, 0.32% active; in the data active = activity change below about -80%; inconclusive = mostly about -51% to -80%
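Neuro2A cells in DMEM with 0.5% FBS, overnight at 37 deg C, given compound at single 50 µM final, then IGF (6 nM final) for 20 min at 37 deg C. Lysed; phospho-Akt Ser473 by HTRF after 24 h, 665/615 ratio.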
Mm-Cpn inhibitor = blocks the Methanococcus maripaludis chaperonin Mm-Cpn; AID 504842; purified Mm-Cpn ATPase, ADP Transcreener TR-FRET; Potency, µM (top dose mostly 76.9 µM), actives largely listed as inhibitors; 330,000 tested, 0.031% active; also: nearly all actives have a fitted effect of over 80% in size
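Purified archaeal chaperonin (25 nM final) was preincubated with compound for 10 min at 37°C, then ATP (10 uM final) was added for 30 min at 37°C in Tris pH 7.4/KCl/MgCl2/DTT buffer. ADP was quantified by HTRF Transcreener TR-FRET.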
uPA generation = inhibitors of cell surface uPA generation; Potency, µM (doses to about 38.3 µM), usual class: inhibitors; 330,000 tested, 0.31% active; cell surface uPA generation assay, qHTS; active = well fitted inhibition curve with a large enough effect; inconclusive = small, poorly fitted or top-dose-only effect; inactive = no such curve, though single readings can be large or run the other way; tested in mouse RAW 264.7 cells; also: nearly all actives have a fitted effect of over 55% in size
MBNL1-CUG inh = inhibitors of human MBNL1 binding to CUG repeat RNA. Potency, µM (top dose mostly 57.5 µM), usual class: inhibitors. TR-FRET MBNL1-His/biotin-(CUG)12 binding, 665/545 ratio. 280,000 tested, 0.036% active. Q9NR56; active = well fitted inhibition curve with a large enough effect in the signal ratio, with a control signal flat, not every such curve was filed as active; inconclusive = small, poorly fitted or top-dose-only effect, or effect the other way, or a change in a side signal; inactive = no such curve, though single readings can be large or run the other way; the % refers to the signal ratio
Target sequence (Q9NR56 whole entry, looked up): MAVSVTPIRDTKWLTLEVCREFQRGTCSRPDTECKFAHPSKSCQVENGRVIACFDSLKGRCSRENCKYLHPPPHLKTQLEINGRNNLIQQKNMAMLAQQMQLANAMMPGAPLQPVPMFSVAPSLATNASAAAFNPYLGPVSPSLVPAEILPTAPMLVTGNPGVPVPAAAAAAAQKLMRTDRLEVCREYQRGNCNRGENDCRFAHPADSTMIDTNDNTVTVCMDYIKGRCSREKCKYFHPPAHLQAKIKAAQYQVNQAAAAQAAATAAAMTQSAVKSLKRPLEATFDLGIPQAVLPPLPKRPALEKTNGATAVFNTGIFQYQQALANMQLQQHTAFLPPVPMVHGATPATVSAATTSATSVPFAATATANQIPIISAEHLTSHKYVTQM
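Compound titration spanned 92 nM–58 uM against the MBNL1-His/biotin-(CUG)12 complex. After 60 min at room temperature with 5 nM streptavidin-XL665 and 0.055 ng/ul terbium anti-His, ratiometric 665/545 nm emission (Ex 340 nm) normalized to controls.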
CCT modulator = modulators of cytosolic chaperonin (CCT/TRiC) activity; purified chaperonin ATPase assay, HTRF ADP detection, 30 min; activity change, % (concentration not given with the values), hits read low; 360,000 tested, 0.3% active; AID 651819; in the data active = activity change below about -30%
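We incubate TRiC, 40 or 20 nM final, with library compounds at 76 uM and 10 uM ATP for 30 min at 37 °C. ADP formed is detected with Transcreener HTRF reagents after 30 min at room temperature.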
Epigenetic derep = regulators of epigenetic silencing causing reporter derepression in mouse cells; murine LDR cells, GFP reporter derepression, 30 h; Potency, µM (highest dose often 53.9 µM), most hits filed as activators; 280,000 tested, 0.2% active; also: nearly all actives have a fitted effect of over 60% in size
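Reporter derepression read as number of fluorescent GFP-positive objects, 20-120 um in size, counted by laser-scanning cytometer. Mouse LDR line with an epigenetically silenced CMV-GFP locus; compound incubation 30 h, 37 C.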
A number is an active result; . = inactive; ? = inconclusive; / = not tested or not shown; [ ] = another dose, or the depositor's remark. An excerpt weighted towards active compounds, which were near 0.97% of everything screened. Unless noted, calls follow the shape of the dose curve; as a rule, active = well fitted curve in the direction sought with a large enough effect; inconclusive = small, poorly fitted or top-dose-only effect, or another doubt; inactive = no such curve, though single readings can be large; an effect the other way counts as inactive or inconclusive.

SMILES	pAkt inh	Mm-Cpn inhibitor	uPA generation	MBNL1-CUG inh	CCT modulator	Epigenetic derep
C[C@@H]1CN([C@@H](C)CO)C(=O)CCCn2cc(nn2)CO[C@H]1CN(C)S(=O)(=O)c1ccccc1C#N	.	/	/	/	-52.8	/
O=S(c1ccccc1)c1ccc2nnnn2n1 (stereo not given)	/	/	/	/	/	.
COc1cc(O)c(C(=O)/C=C/c2ccccc2)c(O)c1	/	/	/	/	/	.[10.1 µM]
Cc1ccc(/C=N/NC(=O)c2ccc3ccccc3c2)s1	.	.	4.47µM	?	.	/
CCc1nc2c(OCc3cccc(Cl)c3)cccn2c1N(C)C(=O)C1CC1	/	/	/	/	.	/
CC(NC(=O)COC(=O)Cc1ccc(Cl)cc1)c1ccccc1 (stereo not given)	.	.	.	/	.	/
COc1ccc(OC)c(NC(=O)c2csc(Cl)c2OC)c1	.	.	.	.	.	/
CCOC(=O)c1c(C)[nH]c(C(=O)N2CCC(C(=O)OCC)CC2)c1C	.	.	.	.	.	/
O=C(CCS(=O)(=O)c1ccc2c(c1)NC(=O)CO2)NCc1ccccc1	.	.	.	.	-64	/
Oc1c(C(Nc2ccccn2)c2ccccn2)ccc2cccnc12 (stereo not given)	.	.	.	.	.	3.5µM
Cn1c(=O)c(/C=C/c2ccccc2)nc2ccccc21	.	.	.	.	.	.
CCCSc1nc(C)nc2c1c(=O)n(C)c(=O)n2C	/	.	/	.	/	.
CC(NC(=O)CCl)c1ccc(Cl)c(Cl)c1 (stereo not given)	.	.	.	.	.	.
CN(C)S(=O)(=O)c1ccc(N2CCCC2)c(C(=O)NNC(=O)c2ccc(F)cc2)c1	.	.	?	/	-61	/
Cc1ccc(-c2nnc(N3CCC(C)CC3)c3ccccc23)cc1C	.	.	.	.	-43	.
O=C(Oc1ccc(C(=S)N2CCOCC2)cc1)c1cc([N+](=O)[O-])cc([N+](=O)[O-])c1	.	.	.	?	.	/
CCOc1ccc(/C=N/Nc2nc(N3CCCC3)nc(N3CCCC3)n2)cc1OC	.	.	.	.	.	.
CCOC(=O)COc1cccc2c(=O)n(CC(N)=O)ccc12	.	.	.	.	.	.
Oc1ccc(CNCc2ccc3c(c2)OCO3)c2cccnc12	/	.	/	/	/	/
CSc1nc(SCC(=O)O)c2c3c(sc2n1)COC(C)(C)C3	.	.	.	.	.	.
COc1ccc2c(-c3ccc(OCCN4CCOCC4)cc3)c(-c3ccccc3OC)sc2c1	.	32µM	.	/	.	/
Cc1nc(-c2cccc(-c3noc(C)n3)c2)no1	.	.	/	.	-43.7	.
Cc1ccc(/C(O)=C2\C(=O)C(=O)N(CC(C)O)C2c2cccc(F)c2)cc1 (stereo not given)	-113%	.	.	.	.	.
CC(=O)OCC(=O)[C@@]12OC3(CCCC3)OC1CC1C3CCC4=CC(=O)C=C[C@@]4(C)[C@]3(F)C(O)C[C@]12C (stereo not given in full)	/	/	/	/	/	.
CC1(C)CCC(=O)c2ccccc21	.	/	.	/	.	/
SMILES	pAkt inh	Mm-Cpn inhibitor	uPA generation	MBNL1-CUG inh	CCT modulator	Epigenetic derep
CCCNCc1cc(Cl)c(OCC)c(Cl)c1	.	.	/	?	.	.
CSC1=NC(NCCCO)c2c(sc3c2CC(C)(C)OC3)N1 (stereo not given)	-101%	.	.	.	.	.
COc1ccccc1NS(=O)(=O)c1cn(C)cn1	.	.	.	.	-53	/
Cc1cc(C)c(S(=O)(=O)N2CCN(S(=O)(=O)N3CCC(C)CC3)CC2)c(C)c1	.	.	.	.	-48.7	/
Cc1cc(/C=C(\C#N)C(=O)NCc2cccs2)c(C)n1-c1ccccc1F	.	.	.	.	.	.
Cc1cc(NC(=O)CSc2nnc(-c3cccc(Cl)c3)o2)no1	.	.	.	.	.	/
Cc1ccc2nc(Cl)c(/C=N/Nc3ccc(C(=O)O)cc3)cc2c1	.	.	4µM	?	.	.
COc1cc(-c2noc(C)n2)cc(OC)c1OC	.	.	.	.	.	.
CCOC(=O)c1[nH]c(C)c(CCC(=O)Nc2cccc(C(F)(F)F)c2)c1C	/	/	/	/	/	.
CN(c1ccc(F)cc1)S(=O)(=O)c1ccc(Cl)c(C(=O)OCC(=O)NCc2ccco2)c1	.	.	.	.	-31	.
Cc1nc(SCC(=O)NCC2CCCO2)c2cc(-c3ccccc3)sc2n1 (stereo not given)	.	.	8.91µM	/	.	/
CN(C)CCCNc1cc(-c2ccccc2)nc2cc(-c3cccc(F)c3)nn12	.	.	5µM	.	.	/
O=C(c1ccc(-n2c(=O)c(=O)[nH]c3ccccc32)cc1)N1CCCN(Cc2ccccc2)CC1	/	/	/	/	/	.
CCCCCCN1C[C@@H](n2cc(COC(=O)c3ccccc3)nn2)[C@H](O)C[C@@H]1c1ccc(OC)cc1	.	/	/	/	.	/
Cn1c2ccccc2c(=O)c2ccc(C#CC3(N)CCCCC3)cc21	.	.	?	?	.	/
Cn1nnnc1Sc1ncnc2scc(-c3ccccc3Br)c12	/	.	?	/	/	/
Cc1ccc(N2CC(C(=O)Nc3ccccc3C(=O)NC3CCCCC3)CC2=O)cc1 (stereo not given)	.	.	/	.	.	.
c1ccc(NCc2ccncc2)cc1	.	.	.	.	.	/
CN1CCc2c(sc3nc(SCC(=O)N4CCOCC4)nc(N)c23)C1	-104%	.	.	.	.	.
Cc1cc(Br)c(OCc2ccc(C(=O)N/N=C/c3ccc[nH]3)cc2)c(Br)c1	.	.	0.18µM	/	.	/
CS(=O)(=O)N(CCc1ccccc1)CC(=O)Nc1ccc2c(c1)OCO2	-105%	/	.	.	.	.
Cc1ccc2c(c1)cc1c(=O)n(CC(=O)NCCCc3ccccc3)nc(C)n12	.	.	.	.	.	/
Cc1nc2cc(NC(=O)c3ccc(N4C(=O)CCC4=O)cc3)ccc2s1	.	.	.	.	-76	.
COc1ccc(-c2nnc(SCC(=O)NC(C)c3ccccc3)o2)cc1 (stereo not given)	.	.	.	.	-50	.

Screening results deposited in PubChem by National Center for Advancing Translational Sciences (NCATS).
